ssDAF12 agonist: activates DAF-12 receptor from parasite S. stercoralis. HEK293 ssDAF-12/GRIP1 lit1-tk-luc reporter, luminescence; % of 3 µM dafachronic acid response. activation, % at 6.8 µM. 1% of 370,000 active. AID 652126;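 active means activation above the mean over all tested compounds plus 3 SD, cut at about 0.9% in these data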
DAX1 StAR inh: DAX1 (NR0B1) inhibition, primary screen; AID 652010; HEK293T StAR-luciferase reporter, SF-1/DAX-1 repression relief; 1.1% of 370,000 active; inhibition, % at 6.8 µM;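 active means inhibition above the mean over all tested compounds plus 3 SD, cut at about 3.6% in these data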;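 further: higher inhibition means more luminescence from relief of DAX-1 repression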
Wnt act: Wnt/beta-catenin pathway activation. Wnt/beta-catenin reporter cell assay, activator, plate reader. 1.2% of 300,000 active. activation, % at 9.35 µM; in the data active means activation above about 30%, passing the limit was not always enough; inconclusive means no clear call, values can overlap the other calls
hgDAF12 agonist: hgDAF-12 agonism, primary luciferase screen; HEK293 GAL4-hgDAF12 UAS-luciferase reporter, agonist luminescence; normalized to butyrate control; activation, % at 6.8 µM; 1.8% of 370,000 active;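 active means activation above a cutoff set at the mean of all screened compounds plus 3 SD, cut at about 10% in these data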
hcDAF-12 act: H. contortus DAF-12 activation, primary screen | HEK293 hcDAF-12 lit1-tk-luc reporter, luminescence; 0% DMSO, 100% Δ7-dafachronic acid | AID 652067 | 1.4% of 370,000 active | activation, % at 6.8 µM;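 active means activation above the mean of all tested compounds plus 3 SD, cut at about 5.5% in these data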
esBAF inh: inhibitors of esBAF chromatin remodeling in mouse ES cells | reporter increase, % at 12.5 µM | AID 602393 | Bmi1-luciferase knock-in reporter, 24 h; 100% = twice the neutral-well signal | 2% of 350,000 active; in the data active means activation above about 40%; inconclusive means no clear call, values can overlap the other calls;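 further: a rise in the Bmi1 reporter signal indicates esBAF inhibition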
Hits are given with their value; i = inactive; ? = inconclusive; nt = no result given. Sampled rows, rich in hits. Any-hit rate of the full collection: about 4.2%.

SMILES	ssDAF12 agonist	DAX1 StAR inh	Wnt act	hgDAF12 agonist	hcDAF-12 act	esBAF inh
COc1ccc(/C=C(\CC(=O)O)c2nc3ccccc3o2)cc1	i	i	i	i	i	69
CCCn1nnc(NC(=O)c2cccc(OCC)c2)n1	i	i	i	i	i	i
C[C@H](CO)N1C[C@H](C)[C@H](CN(C)S(=O)(=O)c2ccccc2)OCCCC[C@H](C)Oc2ccc(NS(C)(=O)=O)cc2C1=O	nt	nt	nt	nt	nt	i
Clc1ccc(N2CCN(c3cnc4ccccc4n3)CC2)cc1	i	i	nt	i	i	45
C[C@@H]1CN([C@H](C)CO)C(=O)c2cc(NS(=O)(=O)c3cn(C)cn3)ccc2O[C@H]1CN(C)CC1CCCCC1	nt	nt	nt	nt	nt	i
Cc1ccc(O)c(C(=O)CC(=O)c2ccc(C(C)(C)C)cc2)c1	i	i	i	11.5	i	i
Nc1[nH]n(-c2ccccc2)c(=O)c1N=Nc1ccccc1[N+](=O)[O-]	i	i	61	i	i	nt
Cc1ccc(NC(=O)CCC(=O)NNC(=O)C(C)(C)C)c(C)c1	i	i	39.9	i	i	nt
O=C(OCc1ccccc1)c1cccc(-c2nnc(-c3ccccc3)o2)c1	i	i	nt	i	i	i
Cc1ccc(C(=O)c2cc3ccccc3o2)cc1	i	i	nt	11.8	i	nt
N#Cc1c(-c2cccnc2)c2c([nH]c1=O)-c1ccccc1OC2	i	i	44	i	i	i
C[C@H](O)C#Cc1ccc2c(c1)O[C@@H](CN(C)Cc1ccncc1)[C@H](C)CN([C@H](C)CO)S2(=O)=O	nt	nt	nt	nt	nt	i
COc1ccc(S(=O)(=O)Nc2ccc3c(c2)C(=O)N([C@@H](C)CO)C[C@@H](C)[C@@H](CN(C)C(=O)Nc2cccc4ccccc24)O3)cc1	nt	nt	nt	nt	nt	i
Clc1ccc(N=C2SCC3CCCCN23)cc1 (stereo unspecified)	i	i	i	i	i	53
COc1ccc(C(=O)Nc2nnc(-c3ccccc3)s2)cc1	i	i	i	i	i	47
COC(=O)c1ccc2nc(-c3ccccc3)c(Cc3cccc(Cl)c3)n2c1	1.2	i	i	i	i	nt
C[C@@H]1CN([C@@H](C)CO)C(=O)c2cc(NS(C)(=O)=O)ccc2O[C@@H](C)CCCCO[C@H]1CN(C)S(=O)(=O)c1ccc(Cl)cc1	nt	nt	nt	nt	nt	i
Cc1cc2oc(=O)cc(CN3CCC(C)CC3)c2cc1Cl	i	i	i	i	i	58
COc1ccc(C(=O)N2C[C@H]3[C@@H](c4ccccc42)[C@H](CO)N3Cc2ccc3c(c2)OCO3)cc1	nt	nt	nt	nt	nt	i
CC=Cc1ccc2n(c1=O)C[C@@H]1[C@@H](CO)[C@H](C(=O)N3CCC(Cc4ccccc4)CC3)N(C)[C@H]21 (mixture of isomers)	nt	nt	nt	nt	nt	i
O=C(NN=Cc1ccc(O)cc1)c1ccccc1NS(=O)(=O)c1cccs1	i	i	i	i	i	i
O=C(Nc1ccc([N+](=O)[O-])cc1)c1cccc([N+](=O)[O-])c1	i	i	40	i	i	i
O=C(c1cccc([N+](=O)[O-])c1)c1cc2ccccc2o1	i	i	i	i	i	nt
Cc1noc(C)c1NC(=O)Nc1ccc2c(c1)CC(=O)N([C@H](C)CO)C[C@H](C)[C@H](CN(C)C(=O)Nc1ccc(F)cc1)O2	nt	nt	nt	nt	nt	i
O=C(NCc1ccccc1)c1c[nH]c2cc3c(cc2c1=O)OCCO3	i	i	i	i	i	51.2
SMILES	ssDAF12 agonist	DAX1 StAR inh	Wnt act	hgDAF12 agonist	hcDAF-12 act	esBAF inh
Clc1ccc(Sc2cnc3ccccc3n2)cc1	i	i	i	i	i	45
CCC(=O)Nc1ccc2c(c1)C(=O)N(C)C[C@@H](OC)[C@@H](C)CN(CC1CC1)[C@H](C)CO2	nt	nt	nt	nt	nt	i
CC=Cc1ccc2n(c1=O)C[C@H]1[C@H](CO)[C@@H](C(=O)NCCN3CCCC3)N(C(=O)NC(C)C)[C@@H]21 (mixture of isomers)	nt	nt	nt	nt	nt	i
COc1ccc(-c2noc(CCc3ccccc3)n2)cc1	i	i	i	i	i	57
O=[N+]([O-])c1ccc(C2Nc3cccc4cccc(c34)N2)cc1	1.6	i	i	i	i	nt
CC(=O)c1ccc(NS(=O)(=O)c2ccc(N/C=C/C(=O)c3ccc(F)cc3)cc2)cc1	i	i	i	i	i	nt
O=C(CCc1ccccc1)Nc1ccc(F)cc1F	i	i	i	i	i	65.7
COCCNC(=O)C(=O)N/N=C/c1cccs1	i	i	i	i	i	nt
O=C(O)c1ccc(N=Nc2c(O)[nH]c3ccc(Br)cc23)cc1	i	i	i	11	i	80
COc1ccc2cc(C3(C)NC(=O)N(CC(=O)N4CCCCC4)C3=O)ccc2c1 (stereo unspecified)	i	4.1	i	i	i	i
CCC(=O)N1C[C@H](C)[C@H](OC)CN(C)C(=O)c2cc(NC(=O)c3ccc(F)cc3)ccc2OC[C@@H]1C	nt	nt	nt	nt	nt	i
Cc1cc(C(=O)CSc2nnnn2C)c(C)n1C1CC1	i	i	i	12	i	nt
O=C1C(c2ccncc2)=C(O)c2ccccc21	i	4.3	i	11.5	6.4	i
Cc1nc2scc(-c3cccs3)c2c(=O)[nH]1	i	i	i	i	i	i
COc1ccc(S[C@]2(C(=O)N(C)C)CC(=O)N(C(=O)/C=C/c3ccccc3)[C@@H]2c2ccc(OC)cc2)cc1	i	i	nt	i	i	nt
CN(C)c1ccc(NC(=O)c2ccc3nc[nH]c3c2)cc1	i	i	i	i	i	48
O=c1c(N=Nc2ccccc2)c[nH]n1-c1ccccc1	i	i	45	i	i	i
CCOC(=O)c1c(-c2ccccc2)csc1NC(=O)CCN1CCOCC1	i	i	i	i	i	nt
C[C@@H]1CN([C@@H](C)CO)C(=O)Cc2cc(NC(=O)CCC(F)(F)F)ccc2O[C@H]1CN(C)S(=O)(=O)c1ccc(F)cc1	nt	nt	nt	nt	nt	i
Cc1cc(C)n(-c2ccc(C(=O)OCc3nnc(-c4ccccc4)o3)cc2)n1	i	i	nt	i	i	46
COc1ccc(Nc2oc(-c3ccc(OC)cc3)nc2C#N)cc1	i	i	32	i	i	nt
NC(=O)C1CCN(c2nc(-c3cccs3)cs2)CC1	nt	nt	nt	nt	nt	47.3
CCCNC(=O)C[C@@H]1CC[C@H]2[C@@H](COC[C@@H](O)CN2C(=O)Nc2cccc(Cl)c2)O1	nt	nt	nt	nt	nt	i
COc1ccc(NC(=O)Nc2ccc3c(c2)C(=O)N([C@@H](C)CO)C[C@@H](C)[C@@H](CN(C)C(=O)C2CCCCC2)OCCCC[C@@H](C)O3)cc1	nt	nt	nt	nt	nt	i
Cc1ccc(C(=O)Nc2nc3ccc(S(C)(=O)=O)cc3s2)s1	i	i	nt	i	i	i
SMILES	ssDAF12 agonist	DAX1 StAR inh	Wnt act	hgDAF12 agonist	hcDAF-12 act	esBAF inh
O=C1N=c2ccccc2=C1c1sc(Nc2cccc(O)c2)nc1O	i	i	i	i	i	51
COc1cccc(C2c3[nH]c4ccccc4c3CCN2Cc2cnc(C)s2)c1OC (stereo unspecified)	1.1	i	i	i	i	i
CC(C)C(=O)Nc1ccc2c(c1)C(=O)N(C)[C@H]1CC[C@@H](CC(=O)N[C@H](C)c3ccccc3)O[C@@H]1CO2	nt	nt	nt	nt	nt	i
CSCCNC(=O)C1(C)CCN1C(=O)C/C=C/c1ccccc1 (stereo unspecified)	1.2	i	i	i	i	i
CCCC1NC(=O)c2cc3ccccc3cc2-n2c1nc1ccc(C)cc1c2=O (stereo unspecified)	i	i	i	i	i	i
O=C(C[C@@H]1CC[C@H](NC(=O)c2ccccc2)[C@H](CO)O1)NCCc1ccncc1	nt	nt	nt	nt	nt	i
Cc1ccc(NCc2nc3ccccc3n2CCOc2ccccc2)cc1	i	i	i	i	i	nt
CCC(=O)c1ccc(O)cc1	i	i	i	i	i	i
C[C@@H]1CN([C@@H](C)CO)C(=O)c2cc(NC(=O)Cc3ccccc3)ccc2O[C@H]1CN(C)S(=O)(=O)c1cccs1	nt	nt	nt	nt	nt	i
CC(=O)Nc1ccc(/C=N/OCC(=O)Nc2ccc(C)cc2)cc1	i	i	nt	12	i	nt

Compound activity: PubChem, several laboratories
